L3MBTL1 inh: inhibitors of human L3MBTL1. AlphaScreen L3MBTL1–H3K9me1 peptide binding. Potency, µM (titrated, usually from 57.1 µM), inactives show at the highest dose activity, negative = inhibition, hits mostly inhibitors. 230,000 tested, 0.66% active. AID 485360; further: on the % scale 0 is the no-effect control and ±100 the full control effect; nearly all actives have a fitted effect of over 60% in size
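AlphaScreen assay: L3MBTL1 (50 nM final) was preincubated 30 min at room temperature with biotinylated H3(1-15)K9me1 peptide (75 nM final), then 30 min with library compounds; streptavidin donor and nickel chelate acceptor beads (10 ug/mL final) added, 30 min dark.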
G9a block: inhibitors of human histone lysine methyltransferase G9a. Potency, µM (top dose mostly 102 µM), for inactives: top-dose activity, negative = inhibition, hits mostly inhibitors. AID 504332. G9a H3K9 monomethylation, AlphaScreen, 2 h. 350,000 tested, 8.8% active. Q96KQ7; further: on the % scale 0 is the no-effect control and ±100 the full control effect; nearly all actives have a fitted effect of over 75% in size
Target sequence (Q96KQ7 913-1193 limits assumed): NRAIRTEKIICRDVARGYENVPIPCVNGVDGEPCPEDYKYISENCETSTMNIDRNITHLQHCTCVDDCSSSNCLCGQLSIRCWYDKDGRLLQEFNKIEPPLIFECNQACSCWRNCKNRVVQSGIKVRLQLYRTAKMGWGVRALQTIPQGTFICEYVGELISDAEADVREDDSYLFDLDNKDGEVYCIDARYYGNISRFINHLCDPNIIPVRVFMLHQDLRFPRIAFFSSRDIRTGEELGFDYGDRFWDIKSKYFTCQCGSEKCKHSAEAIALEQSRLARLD
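Signal arises when biotinylated H3K9 peptide, once monomethylated, bridges streptavidin donor and antibody-captured acceptor beads. Enzyme at 20 nM was preincubated 15 min with test compounds; peptide 500 nM and SAM 20 uM then reacted for 2 h.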
HP1b chromo inh: HP1-beta chromodomain-methylated histone interaction inhibition | P83916 | AlphaScreen HP1-beta / biotin-H3K9me3 peptide binding | Potency, µM (titrated, usually from 114 µM), inactives show at the highest dose activity change, negative = inhibition, most hits filed as inhibitors | 390,000 tested, 0.56% active; further: nearly all actives have a fitted effect of over 70% in size
Target sequence (P83916 whole entry, looked up): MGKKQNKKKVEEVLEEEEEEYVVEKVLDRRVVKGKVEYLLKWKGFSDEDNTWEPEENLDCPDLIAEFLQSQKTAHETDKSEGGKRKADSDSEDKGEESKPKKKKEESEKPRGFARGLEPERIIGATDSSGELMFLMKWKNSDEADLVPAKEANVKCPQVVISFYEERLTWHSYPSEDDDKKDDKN
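AlphaScreen: HP1-beta (50 nM) preformed 30 min with biotin-H3(1-18)K9me3 peptide (50 nM) in PBS pH 7.4, 0.01% Tween-20. Compound added for 30 min at RT, then streptavidin donor/nickel chelate acceptor beads (10 ug/mL) for 30 min.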
BAZ2B block: BAZ2B (human) inhibition; AID 504333; Potency, µM (series often up to 114 µM), for inactives: top-dose activity change, negative = inhibition, usual class: inhibitors; 360,000 tested, 4.4% active; AlphaScreen BAZ2B-H3K14Ac peptide displacement; further: on the % scale 0 is the no-effect control and ±100 the full control effect; nearly all actives have a fitted effect of over 60% in size
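Multi-concentration screen (max 110 uM) measuring displacement of acetylated histone H3 peptide from BAZ2B by AlphaScreen, using 50 nM protein, 50 nM peptide and 10 ug/mL streptavidin donor plus Ni-chelate acceptor beads.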
JMJD2A Tudor inh: JMJD2A Tudor domain (human) inhibition; AID 504339; 390,000 tested, 4.4% active; AlphaScreen JMJD2A-Tudor / H3K4me3 peptide binding; Potency, µM (top dose mostly 114 µM), for the others: at the highest dose activity change, negative = inhibition, actives largely listed as inhibitors; O75164; further: on the % scale 0 is the no-effect control and ±100 the full control effect; nearly all actives have a fitted effect of over 50% in size
The depositor's hits bear a star; u = inconclusive; x = not tested or not shown; ! = not active in a repeat; [ ] = another dose, or the depositor's remark. Hits are enriched below; roughly 11% of the tested compounds scored in any of these assays. The call rests on the fitted dose curve; in most records, active means well fitted inhibition curve with a large enough effect; inconclusive means small, poorly fitted or top-dose-only effect; inactive means no such curve, though single readings can be large or run the other way. Potency means the concentration at half of the fitted maximal effect.

SMILES | L3MBTL1 inh | G9a block | HP1b chromo inh | BAZ2B block | JMJD2A Tudor inh
COc1ccc2cc(/C=C3\SC(=S)NC3=O)c(N3CCOCC3)nc2c1 | -5% | u | -33% | u | u
COc1ccccc1N1CCN(C(=O)Cn2c(=O)nc(-c3ccccc3)c3ccccc32)CC1 | x | -2%[12.7 µM] | 20% | -15% | 4%
CC[C@H](CO)Oc1cc(NCc2ccc(Cl)c(Cl)c2)c2ncn(C(C)C)c2c1 | -27% | x | -15% | x | 32µM*
O=C(O)C(Cc1c[nH]c2ccccc12)NS(=O)(=O)c1ccc(Br)cc1 (stereo unspecified) | x | u | u | -21% | 28µM*
COc1ccc(C(=O)/C=C/c2ccc(O)cc2)cc1 | 8% | -9%[59 µM] | 9% | -26% | -31%
CCCCOc1ccc(CN2CCC(O)CC2)cc1 | -5% | x | -29% | u | 2.8µM*
COc1ccccc1NC(=O)CN1CCN(CC(=O)Nc2cc(NC(C)=O)ccc2OC)CC1 | 6% | 40µM* | 47% | 6% | -5%
CCN(CC)S(=O)(=O)c1ccc2c(c1)c(=O)c(C(=O)N1CCN(c3cccc(C)c3)C(C)C1)cn2C (stereo unspecified) | x | -2%[59 µM] | 41% | x | -27%
Cn1c(=O)c2[nH]c(-c3ccccc3)c(O)c2n(C)c1=O | 1% | 2.2µM* | 26% | 11% | -7%
COc1ccc(C(=O)O)nc1C | 52% | -11% | 0% | 15% | 5.6µM*
O=C(Nc1cc([N+](=O)[O-])ccc1O)NC1CCS(=O)(=O)C1 (stereo unspecified) | 32% | 16µM* | 19% | 10% | -2%
COc1cc(C(=O)NCc2nnc(SCC(=O)Nc3cccc(C(F)(F)F)c3)o2)cc(OC)c1OC | x | 1%[0.501 µM] | 28% | -4% | -27%
CCN(CC)CCOC(=O)c1ccc(NC(=O)CCCN2C(=O)S/C(=C/c3ccc(OC)cc3)C2=S)cc1 | x | 40µM* | u | u | u
COC(=O)c1c(NC(=O)CN2C(=O)c3ccccc3C2=O)sc(Cc2ccc3c(c2)OCO3)c1C | 0% | 50µM* | -8% | -6% | -2%
Cc1ccc(CSCC(=O)N/N=C/c2ccc(OCC(=O)Nc3ccc(C)cc3)cc2)cc1 | x | 18µM* | 1% | u | u
Cn1c(SCC(=O)c2ccc(O)c(O)c2)nnc1-c1ccccc1 | x | 6% | 16% | u | -14%
COc1ccc(NC(=O)c2ocnc2C)cc1OC | 2% | -2%[59 µM] | -24% | -2% | -28%
O=C(CSc1nnc(NC(=O)C2CCC2)s1)Nc1ccc(N2CCOCC2)cc1 | -5% | 50µM* | -17% | -8% | -10%[57.1 µM]
CCOC(=O)c1c(C)[nH]c(C2=NNC(=NC3CC3)SC2)c1C | -21% | 18µM* | u | -32% | u
O=C(N/C=C/c1ccco1)OCc1ccccc1 | -12% | 50µM* | 35% | u | -31%
CSc1ccc(CN2CCN(C(=O)CC(C)C)CC2)cc1 | 6%[2.29 µM] | -2%[0.501 µM] | u | 79µM* | 20µM*
COc1ccc(/C=C2\SC(=S)N(CC(=O)N3CCN(C)CC3)C2=O)cc1 | -8% | -22% | -9% | -30% | -27%
Cc1cc(C)cc(NC(=O)N2CCC(CN3CCc4ccccc4C3)CC2)c1 | x | -7%[59 µM] | 27% | -4% | -8%
Cc1ncc(C[n+]2csc(CCOP(=O)(O)OP(=O)(O)O)c2C)c(N)n1 | x | 23%[59 µM] | x | x | x
NC(CSCc1ccccc1Cl)C(=O)O (stereo unspecified) | -3% | 35µM* | 42% | u | -6%
SMILES | L3MBTL1 inh | G9a block | HP1b chromo inh | BAZ2B block | JMJD2A Tudor inh
O=C(Nc1ccc(N2CCOCC2)cc1)c1ccc(Cl)nc1 | x | 50µM* | -18% | u | u
COc1ccc(/C=C2\SC(N3CCc4ccccc4C3)=NC2=O)cc1OC | -15% | 13µM* | u | -37% | u
COc1cc(OC)cc(C(=O)N2CCN(C(=O)c3ccc(-c4ccccc4)cc3)CC2)c1 | 1% | u | 20% | -20% | -11%
COc1ccccc1/C=C/C=N/n1c(-c2cc(-c3ccccc3)n[nH]2)n[nH]c1=S | -7% | u | 14% | -16% | u
CC1C/C(=N/Nc2nc3ccccc3[nH]2)CC(C)(C)C1 (stereo unspecified) | -12% | 25%[59 µM] | 15% | u | u
COC(=O)c1ccc(NC(=O)CSc2ccc(-c3sc(-c4ccccc4)nc3C)nn2)cc1 | x | -28%[59 µM] | 33% | -13% | -17%
COc1ccc(NC(=O)CCc2c(C)nc3c(c2C)c(=O)n(C)c(=O)n3C)c(OC)c1 | x | 3%[59 µM] | 28% | -15% | -5%
Nc1ccccc1SCC(=O)Nc1ccc(N2CCOCC2)cc1 | -1% | 45µM* | 27% | -32% | -14%
CCOCC(=O)Nc1nc(-c2ccccc2)c(CC)s1 | x | 35µM* | 19% | -9% | 30%
COc1cccc(CNCC(=O)NC(=O)NC2CCCC2)c1 | 3% | x | u | x | 22µM*
COc1ccc(Nc2nc3ccccc3c(=O)[nH]2)cc1 | x | 79µM* | -4% | -26% | -13%[11.4 µM]
CCNCC(=O)Nc1ccc(N2CCOCC2)cc1 | 11% | u | 19% | u | -16%
COCCNc1ncnc2ccc(-c3ccccc3C)cc12 | x | 6%[0.501 µM] | x | x | x
Nc1ccc(-c2nc3ccc(N)cc3[nH]2)cc1 | -12% | -39% | u | u | 56µM*
Cc1ccc(CCC(=O)NCc2ccccc2)o1 | -15% | 79µM* | 32% | -5% | -21%
Cc1ccccc1-c1n[nH]c(=S)n1/N=C/c1c(C)nn(-c2ccccc2)c1C | -1% | 1µM* | 25% | -5% | u
Cc1cccc(N2C(=O)CC(N3CCOCC3)C2=O)c1 (stereo unspecified) | x | -18%[59 µM] | 51% | 1% | -2%
Cc1ccc(OCC(=O)OC2CCCN(C)C2)cc1 (stereo unspecified) | 14% | 1%[0.501 µM] | 32% | -4% | u
COc1ccc(N2CCn3c2nc2c3c(=O)n(CCc3ccccc3)c(=O)n2C)c(OC)c1 | -5% | u | x | -1% | x
